Assay outcomes (PubChem BioAssay)
ADAM17 inh: inhibitors of human ADAM17; P78536; recombinant ADAM17, EDANS/DABCYL FRET peptide cleavage; inhibition, % at 6.95 µM; 0.83% of 370,000 active; AID 720648;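 active = inhibition above the mean of compounds lying between control limits plus 3 SD, set per campaign, cut at about 8.5% in these data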
ADAM10 inh: inhibits human ADAM10. inhibition, % at 7 µM. 0.62% of 370,000 active. recombinant ADAM10, EDANS/DABCYL FRET peptide cleavage, 3 h. O14672;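 active = inhibition above a per-campaign cutoff equal to the mean of compounds falling between control-based bounds plus 3 SD, cut at about 20% in these data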
V-ATPase pH: yeast V-ATPase proton transport regulation by pHLuorin; S. cerevisiae, pHLuorin cytosolic pH fluorescence; response, % at 10 µM; 0.37% of 350,000 active; AID 504577; in the data active = response mostly above about 7.3%, no sharp cut-off; inactive = mostly below about 5.4%; also: actives read high
KLK7 zymogen act: activators of human kallikrein-7 zymogen. purified proKLK7, EDANS-DABCYL substrate fluorescence; 100% is mature enzyme control, 0% vehicle. activation, % at 7 µM. AID 652039. 0.9% of 370,000 active;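 active = activation above the mean of all tested compounds plus 3 SD, computed per campaign excluding outliers beyond control limits, cut at about 13% in these data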
Target sequence (P49862 whole entry, looked up): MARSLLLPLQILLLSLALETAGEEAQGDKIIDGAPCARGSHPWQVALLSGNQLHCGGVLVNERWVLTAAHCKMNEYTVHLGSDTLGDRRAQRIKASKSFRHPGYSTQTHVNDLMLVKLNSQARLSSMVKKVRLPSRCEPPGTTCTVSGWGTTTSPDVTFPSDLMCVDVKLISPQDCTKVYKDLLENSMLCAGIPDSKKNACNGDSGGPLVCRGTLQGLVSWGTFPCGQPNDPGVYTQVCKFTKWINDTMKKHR
V-ATPase pH SP: yeast V-ATPase proton transport regulation; shares compounds with V-ATPase pH; S. cerevisiae pHLuorin cytosolic pH; response, % at 10 µM; 2% of 980 active; in the data active = response above about 24%
Large screens that a line does not name were inactive (follow-up assays come after a bar, where shown). A selection: hits, their analogues and other compounds. The true share with any hit is near 2.3%.

O=C(OCc1ccccc1Cl)c1cccnc1Cl	V-ATPase pH 9.5 | V-ATPase pH SP inactive
CC(=O)c1cccc(NS(=O)(=O)N2CCCCC2)c1	V-ATPase pH 16 | V-ATPase pH SP inactive
Cc1ccc(S(=O)(=O)NCCc2ccncc2)cc1C	none
CC(=O)C1=C(C)N(Cc2ccc(F)cc2)C(=S)NC1c1ccc(Br)cc1 (stereo unspecified)	none (no result: V-ATPase pH)
COc1ccc(S(=O)(=O)NCC2CCCO2)cc1NC(=O)c1ccccc1 (stereo unspecified)	V-ATPase pH 7.5 | V-ATPase pH SP inactive
C=C(C)Cn1c2ccc(NC(=O)CCc3cccc(Cl)c3)cc2c(=O)n1C	none (no result: V-ATPase pH)
CCOC(=O)Cn1c(=O)c(-c2ccccc2NC)nc2ccccc21	none | V-ATPase pH SP inactive
O=C(C(=O)N1CCN(S(=O)(=O)c2ccc(F)cc2)CC1)c1cccc(C(F)(F)F)c1	none (no result: V-ATPase pH)
N#C/C(=C\c1cc(Cl)cc(Cl)c1O)C(=O)NC1CCCCC1	V-ATPase pH 15.3 | V-ATPase pH SP inactive
Cc1ccc(-n2c3c(cc(C(=O)NCCCN4CCOCC4)c2=O)C(=O)CC(C)(C)C3)cc1	V-ATPase pH 11.3 | V-ATPase pH SP inactive
COc1ccc(N2C(=O)c3ccccc3NC2c2ccc(NC(C)=O)cc2)c(OC)c1 (stereo unspecified)	none
O=C(N/N=C/c1cccc2ccccc12)c1ccc(CN2CCOCC2)cc1	none
COC[C@@H](O)[C@H]1OCc2cccc(OC)c2[C@@H]1/C=C/c1ccccc1	none (no result: V-ATPase pH)
S=C(Nc1ccc(I)cc1)OC1CCC12CCC(c1ccccc1)CC2 (stereo unspecified)	none (no result: V-ATPase pH)
Cc1ccccc1CN1[C@@H](C)[C@H](c2ccccc2)Oc2cccc(NCCc3ccccc3)c2S1(=O)=O	none (no result: V-ATPase pH)
O=C(NC(Cc1ccccc1)C(=O)N1CCN(c2ccccn2)CC1)c1ccco1 (stereo unspecified)	V-ATPase pH 12.2 | V-ATPase pH SP inactive
O=C(COC(=O)CSc1ccc2ccccc2c1)Nc1ccccc1OC(F)F	V-ATPase pH 10.9 | V-ATPase pH SP inactive
CC1CCCC(NC(=S)Nc2cccc(S(=O)(=O)N(C)C)c2)C1C (stereo unspecified)	V-ATPase pH 8.2 | V-ATPase pH SP inactive
CCOC(=O)N1CCN(C(=O)Nc2cccc3ccccc23)CC1	none
COC(=O)c1ccc2c(C(C)c3ccccc3O)c[nH]c2c1 (stereo unspecified)	none (no result: V-ATPase pH)
O=C(NCc1ccccc1)C1=C[C@@H](c2ccccc2)C[C@@H](OCc2ccc(CO)cc2)O1	none
CCNC(=O)/C(C#N)=C/c1c(N2CCN(c3ccc(OC)cc3)CC2)nc2c(C)cccn2c1=O	V-ATPase pH 14.1 | V-ATPase pH SP inactive
CC(=O)Nc1ccc(S(=O)(=O)NNC(=O)COc2ccc(C)cc2)cc1	none
COc1cccc(C2=NOC(C(=O)Nc3ccc(C(C)=O)cc3)C2)c1 (stereo unspecified)	V-ATPase pH 12.5 | V-ATPase pH SP inactive
COC(=O)N1Cc2ccnnc2CC1c1ccccc1-c1ccc(OC)cc1 (stereo unspecified)	none (no result: V-ATPase pH)
C[C@@H]1CNCCN1c1ccc(N2CCS(=O)(=O)CC2)c(C#N)c1	none (no result: V-ATPase pH)
CN(Cc1ccco1)C(=O)c1cccc2c1C(=O)N(Cc1cccnc1)C2	none (no result: V-ATPase pH)
O=c1c2ccccc2sn1-c1ccc(Cl)cc1	none | V-ATPase pH SP inactive
Cc1ccc(C(=O)OCCc2sc[n+](Cc3ccccc3)c2C)cc1	V-ATPase pH 46.6 | V-ATPase pH SP inactive
CCCCNC(=O)N1CCC(c2nc3ccc(Cl)cc3[nH]2)CC1	none (no result: V-ATPase pH)
CCNc1nc(N)c([N+](=O)[O-])c(Nc2cccc(Cl)c2)n1	none (no result: V-ATPase pH, KLK7 zymogen act)
C[C@H]1[C@@H](OC(=O)Nc2cccc(Cl)c2)CC[C@@]23CCCN2C(=O)CCC[C@@H]13	none (no result: V-ATPase pH, KLK7 zymogen act)
COc1ccccc1C/C(N)=N/OC(=O)c1ccc(C)c([N+](=O)[O-])c1	none
O=C(O)/C(=C\c1cccs1)Sc1nnc(-c2ccc(F)cc2)o1	none | V-ATPase pH SP inactive
Cc1cccnc1N=O	none (no result: V-ATPase pH)
C1=Cc2ccccc2Nc2ccccc21	V-ATPase pH 11.8 | V-ATPase pH SP inactive
Cc1cccc2c(N)c3c(nc12)CCCC3 (tested in a mixture with another compound)	none
N#Cc1c(NCCN)nc(NCc2ccccc2)c2c1CCN(Cc1ccccc1)C2	none (no result: ADAM17 inh, ADAM10 inh, KLK7 zymogen act)
CCCCOCC1CN(CCCC)S(=O)(=O)c2c(Oc3ccc(OC)cc3)cccc2O1 (stereo unspecified)	none (no result: V-ATPase pH)
O=[N+]([O-])c1ccc2c(c1)-c1ccccc1C2=NO	V-ATPase pH 20 | V-ATPase pH SP 119
COc1nc(Cl)cn(-c2ccc(Cl)cc2)c1=O	none | V-ATPase pH SP inactive
O=C(NCC1CCCCC1)c1ccccc1[N+](=O)[O-]	V-ATPase pH 12.6 | V-ATPase pH SP inactive
CCN1C(=O)C(CC(=O)Nc2ccc(OC)cc2)N(CCCN2CCN(c3ccc(F)cc3)CC2)C1=S (stereo unspecified)	V-ATPase pH 13 | V-ATPase pH SP inactive
COCCNC(=O)C(c1ccccc1)N(Cc1cccs1)C(=O)Cn1nnc2ccccc21 (stereo unspecified)	V-ATPase pH 23.7 | V-ATPase pH SP inactive
COc1cc(OC)c(NC(=O)c2sc3ncn(CC(=O)N4CCOCC4)c(=O)c3c2C)cc1Cl	V-ATPase pH 6.4 | V-ATPase pH SP inactive
O=C(O)CCc1ccc(-c2ccc(Br)cc2)n1-c1ccc(O)cc1	V-ATPase pH 11.6 | V-ATPase pH SP inactive
COc1cccc(-n2nnnc2SCC(=O)Nc2nc3c(s2)CCCC3)c1	none
O=C(OCc1cn(Cc2cccc(Cl)c2)nn1)N1CCOCC1	none (no result: V-ATPase pH)
Cc1cc(C)nc(SC2=CS(=O)(=O)c3ccccc32)n1	none | V-ATPase pH SP inactive
Cc1nc2ccsc2c(=O)n1-c1ccc(Cl)cc1	none | V-ATPase pH SP inactive
Cc1ccc(C(=O)Nc2ncc(C)s2)o1	V-ATPase pH 8.8 | V-ATPase pH SP inactive
COc1ccc(C(=S)N2CCCCCC2)cc1	none
Cc1ccc(Nc2nc3ccccc3c(=O)[nH]2)cc1C	V-ATPase pH 11.2 | V-ATPase pH SP inactive
O[C@H](COc1cccc(F)c1)CN1CCC(C(O)(c2ccccc2)c2ccccc2)CC1	none (no result: V-ATPase pH)
Cc1[nH]c(C)c(S(=O)(=O)N(Cc2ccccc2)C(C)(C)C)c1C(=O)N1CCCC1	V-ATPase pH 10 | V-ATPase pH SP inactive
O=C(NN=C1CCCCCCC1)c1ccc(F)cc1	none | V-ATPase pH SP inactive
Cc1cccc(N2CCN(C(=O)c3cc(=O)[nH]c4ccccc34)CC2)c1C	V-ATPase pH 14.1 | V-ATPase pH SP inactive
C=CCN(CC#Cc1ccccn1)Cc1ccc(OC)cc1OC	none (no result: V-ATPase pH)
CC(C)C[C@@H](CN1CCC[C@H]1CN1C(=O)C(=O)NC[C@@H]1Cc1ccc(O)cc1)N1C[C@H](Cc2ccccc2)N(CC2CCCCC2)C(=O)C1=O	none (no result: V-ATPase pH)
Cc1cc(C)cc(OCCCn2ccnc2)c1	V-ATPase pH 9.0 | V-ATPase pH SP inactive
O=C(CSc1nnc(SCc2cccc3ccccc23)s1)Nc1ccccc1-c1ccccc1	none (no result: V-ATPase pH)
COc1ccc(-c2nnc(SCC(=O)NN=C(C)c3cccc4ccccc34)n2-c2ccccc2)cc1	none (no result: V-ATPase pH)
COc1ccc(O[C@@H]2O[C@H](COC(C)=O)[C@@H](OC(C)=O)[C@H](OC(C)=O)[C@H]2NC(C)=O)cc1	none
